Reference: PubChem BioAssay AID463173 (ICCB-Longwood Screening Facility, Harvard Medical School, 2010)
In all, about 52,000 compounds went through this assay and about 4,300 (8.3%) were called active. The entries come from a sample that favours actives as a whole. A number with no mark means an inactive call. Rule as the data show it: active = survival mostly below about 52% (no sharp cut-off); inactive = mostly above about 56%.

Test system: DeltatarO mutant
Test: S. aureus survival, RN4220 and DeltatarO strains – OD600, teichoic acid synthesis inhibitors, primary screen (AID 463173)
Conditions: S. aureus RN4220 wild type/DeltatarO growth, OD600, 18 h, active compounds read low, screened at 18.75 µg/mL (by protocol)

| Structure (SMILES) | survival |
| --- | --- |
| Cc1cccc(C(C)C)c1NC(=O)c1ccc2c(c1)CCN2S(C)(=O)=O | 74% |
| COc1cc(NC(=O)Cn2c(=O)oc3cc(S(=O)(=O)N4CCCCCC4)ccc32)cc(OC)c1 | 95% |
| CN1C(=O)c2ccccc2Sc2ccc(NC(=O)NCc3ccccc3Br)cc21 | 51% |
| CCC(Sc1nncn2c1cc1occc12)C(=O)Nc1ccc(C)c(Cl)c1 (stereo not given) | 36% (active) |
| COc1ccccc1CNC(=O)c1cc2c(s1)-c1ccccc1OC2 | 61% |
| COc1ccc(-c2cc(C)no2)cc1S(=O)(=O)N1CCc2ccccc21 | 67% |
| CC1CCCN(S(=O)(=O)c2ccc(N3CCCCS3(=O)=O)cc2)C1 (stereo not given) | 74% |
| CCOC(=O)c1ccc(NS(=O)(=O)c2cn(C)c(C)n2)cc1 | 69% |
| COc1ccc(OCC(=O)Nc2cc(-c3ccccc3F)nn2-c2ccccc2)cc1 | 92% |
| Cc1c(NC(=O)c2cc(=O)c3ccccc3o2)c(=O)n(-c2ccccc2)n1C | 67% |
| Cc1c(CC(=O)NCc2ccccc2Cl)c(=O)oc2cc(O)ccc12 | 44% (active) |
| Cc1nn(-c2ccccc2)c2sc(C(=O)NN=C3CCCC3)cc12 | 109% |
| COc1cc(CNc2ccc3[nH]c(=O)[nH]c3c2)cc(Cl)c1OCc1ccccc1F | 78% |
| O=C(Nc1nnc(S(=O)(=O)N2CCCc3ccccc32)s1)c1ccccc1Cl | 28% (active) |
| COc1ccccc1CC(=O)Nc1ccc2nc(N3CCC(C)CC3)cc(C)c2c1 | 61% |
| Cc1ccc(OC(C)C(=O)N2CCN(CCc3ccncc3)CC2)cc1C (stereo not given) | 52% |
| COc1ccc(-c2nc3ccccc3s2)cc1NC(=O)c1cc(OC)c(OC)c(OC)c1 | 57% |
| O=C(NCc1ccccc1Cl)C(=O)NCC(c1ccco1)S(=O)(=O)c1cccs1 (stereo not given) | 55% |
| Cc1ccc(Cn2cnc3nc4c(cc3c2=O)CC(C)CC4)cc1 (stereo not given) | 20% (active) |
| CCCCSc1nnc2c(n1)OC(c1ccc(Br)s1)N(C(C)=O)c1ccccc1-2 (stereo not given) | 47% |
| Clc1cccc(CNNc2nc(N3CCCCC3)nc(N3CCCCC3)n2)c1 | 98% |
| CCc1nn(CC(=O)N2CCN(c3cccc(C)c3C)CC2)c(=O)c2cc3sccc3n12 | 134% |
| COc1ccc(OC)c(C2=NS(=O)(=O)N(C)C(C(=O)Nc3ccc(F)cc3F)=C2)c1 | 72% |
| CCOC(=O)c1c(C)sc(-c2c(-c3ccc4c(c3)OCCO4)[nH]c3c2c(=O)[nH]c(=O)n3C)c1O | 106% |

| Structure (SMILES) | survival |
| --- | --- |
| CCc1ccc(CSc2nc(-c3ccccc3F)nc3c2Cc2c(CO)cnc(C)c2O3)cc1 | 61% |
| CCC(=O)N1CCc2cc(CNS(=O)(=O)c3ccc(NC(=O)CC(C)C)cc3)ccc21 | 86% |
| Cn1nnnc1SCCCNCc1ccc(-c2ccc(F)c(Cl)c2)o1 | 82% |
| COc1ccc(C(NC(C)=O)c2ccc(OC)cc2)cc1 | 77% |
| CCOC(=O)c1ccc(Nc2ncnc3c2cnn3-c2cccc(Cl)c2)cc1 | 75% |
| Cc1ccc(C)c(Cn2c(=O)n(Cc3ccco3)c(=O)c3oc4ccccc4c32)c1 | 97% |
| Cc1ccc(C(=O)Nc2nnc(S(=O)(=O)N3c4ccccc4CC3C)s2)cc1 (stereo not given) | 30% (active) |
| COc1ccc(C(=O)NCc2ccc3c(c2)CCN3C(=O)c2ccncc2)cc1 | 88% |
| COc1cccc(OC)c1C(=O)Nc1ccc2c(c1)N(C(C)=O)CCC2 | 78% |
| CCOC(=O)c1ccc(Nc2nc3nonc3nc2Nc2cccc(C)c2C)cc1 | -1% (active) |
| O=C(NCc1ccccc1Cl)c1ccc2c(c1)NC(=O)C(CS(=O)(=O)Cc1ccc(F)cc1Cl)N2 (stereo not given) | 81% |
| CCCCNc1nc(Oc2ccc(OCC)nn2)nc(N2CCOCC2)n1 | 77% |
| CCN(c1cc(C)cc(C)c1)S(=O)(=O)c1nnc(NC(=O)c2cccc(F)c2)s1 | 37% (active) |
| Cc1cccc(NC(=O)CSc2ncc(-c3ccccc3)[nH]2)c1C | 51% |
| O=C(COc1ccc(F)cc1)Nc1cccc(OCc2cc(=O)n3ccccc3n2)c1 | 102% |
| O=C(CCCn1c2ccccc2c(=O)c2ccccc21)Nc1ccc(F)cc1Cl | 51% |
| CCCCCCC1CCC(C(=O)NC(C(=O)O)C(C)C)CC1 (stereo not given) | 49% |
| CCCCN(CC)CCCNC(=O)c1cc2c(-c3ccc(OC)c(OC)c3)nn(C)c2s1 | 140% |
| COC(=O)c1ccc(NC(=O)Cn2cnc3c2c(=O)n(C)c(=O)n3C)cc1 | 80% |
| O=C(CC(c1cccs1)N1Cc2ccccc2C1=O)Nc1ccc(F)c(Cl)c1 (stereo not given) | 83% |
| CCOc1ccc(S(=O)(=O)Nc2ccc3oc4c(c3c2)CC(C)CC4)cc1 (stereo not given) | 44% |
| Cc1ccc(Cn2cc3c(n2)-c2c(oc(C(=O)Nc4ccc(F)cc4F)c2C)CC3)cc1 | 85% |
| O=C(Nc1nc2n(n1)C(c1ccc(F)cc1)C=C(c1ccc(Cl)cc1)N2)c1ccc([N+](=O)[O-])cc1 (stereo not given) | 64% |
| COc1ccccc1N1CCN(S(=O)(=O)c2c(C)sc3ncn(CC(=O)N(C)c4ccc(Cl)cc4)c(=O)c23)CC1 | 65% |

| Structure (SMILES) | survival |
| --- | --- |
| CCN(CC)c1nc2c(S(=O)(=O)c3cccc(Cl)c3)nnn2c2ccsc12 | 62% |
| CCC1CN(C(=O)NCc2ccc(F)cc2)c2ccccc2O1 (stereo not given) | 67% |
| CCOC(=O)c1cnc2cc(-c3ccc(Cl)cc3)nn2c1-c1ccccc1 | 68% |
| CC(C)(C)OC(=O)N1CCC(c2c(C(=O)N3CCOCC3)cnn2-c2ccccc2Cl)CC1 | 78% |
| COC(=O)c1nc2n(n1)C(c1cc(OC)ccc1OC)C(C(=O)Nc1ccc(C)cc1C)=C(C)N2 (stereo not given) | 79% |
| CSc1ncc(C(=O)N2CCN(c3ccc(Cl)cc3)CC2)c(C)n1 | 106% |
| COc1ccccc1CNC(=O)CCC1N=C2c3ccccc3N=C(SCc3cccc(Cl)c3)N2C1=O (stereo not given) | 49% |
| Cc1cc(-c2ccccc2)nc2cc(C(=O)Nc3ccc(Cl)c(Cl)c3)nn12 | 52% |
| COc1cc2nc(NCc3ccc(C)cc3)n3nc(-c4ccccc4)nc3c2cc1OC | 61% |
| CC(=O)ONC(=Nc1ccccc1C)c1nonc1N | 101% |
| Cc1nc(-c2ccccc2)sc1CCNC(=O)C(=O)Nc1ccc(F)c(Cl)c1 | 6% (active) |
| Cc1nn(C(=O)COc2ccccc2Br)c(C)c1Sc1ccccc1 | 54% |
| O=c1c2oc3ccccc3c2n(Cc2ccccc2)c(=O)n1Cc1ccco1 | 95% |
| CCCN(CCC)CC(O)Cn1cc(/C=C/C(=O)c2ccc(Br)cc2)c2ccccc21 (stereo not given) | 66% |
| COc1ccc(C(=O)Nc2ccc3oc(-c4ccc5ccccc5c4)nc3c2)cc1Br | 63% |
| CCN(c1ccccc1C)S(=O)(=O)c1nnc(NC(=O)c2ccc(OC)c(OC)c2)s1 | 40% (active) |
| CCc1ccccc1N(C)C(=O)c1cc2c(Cl)nc3ccc(C)cc3c2s1 | -4% (active) |
| CCCOc1ccc(C2C(=O)N(C3CCCCC3)CC(=O)N2C2CCCCC2)cc1OC (stereo not given) | 91% |
| Cc1ccc(Sc2c(C(=O)NCc3ccccc3C)[nH]c3ccccc23)cc1 | 77% |
| Cc1ccc(-c2noc(CCC(=O)N(C)c3ccccc3F)n2)cc1 | 38% (active) |
| CC(=O)c1c(C)oc2c(Cl)cc(NS(=O)(=O)c3cc(C)c(C)cc3C)cc12 | 157% |
| CC(C)CNC(=O)C1CCN(S(=O)(=O)c2ccc(-n3cnnn3)cc2)CC1 | 86% |
| CCC(Sc1nc2nccnc2c(=O)n1Cc1ccc(Cl)cc1)C(=O)NC1CCCCC1 (stereo not given) | 19% (active) |
| CCOCCc1nn2c(=O)cc(COC(=O)C3CCCCC3)nc2s1 | 88% |

| Structure (SMILES) | survival |
| --- | --- |
| COc1cccc(NC(=O)c2oc3ccccc3c2NC(=O)c2ccc(C(F)(F)F)cc2)c1 | 60% |
| COc1ccc(-c2nc(S(=O)(=O)c3ccc(Cl)cc3)c(NCc3ccccc3)o2)cc1 | 136% |
| Cc1ccc(-n2nc3c(=O)n(C(C)C(=O)O)nc(C)c3c2C)cc1 (stereo not given) | 101% |
| C=Cc1ccc(CSc2nnc(C)n3c2cc2occc23)cc1 | 42% (active) |
| CCN1CCN(CCCNC(=O)Cn2c(-c3cccs3)cc3ccccc32)CC1 | 78% |
| Cc1nn2c(-c3ccco3)ccnc2c1-c1ccc(Br)cc1 | 81% |
| COc1ccc(CNC(=O)c2ccc(N3CCCC3)c(NC(=O)NCc3ccc(F)cc3)c2)cc1 | 93% |
| Cc1nc2nc(NCc3ccc(Cl)cc3)[nH]n2c(=O)c1Cc1ccccc1 | 40% (active) |
| O=C(c1cccc(Cl)c1)n1nc(-c2cccnc2)nc1NCc1ccccc1 | 53% |
| Cc1ccc(-c2cn3ccc(C)cc3n2)cc1 | 22% (active) |
| Cc1cc(C)c2c(-n3cccc3)c(C(=O)NCC(C)c3ccccc3)sc2n1 (stereo not given) | 86% |
| Cc1cc(C)cc(NC(=O)c2cccc(C(=O)Nc3cc(C)cc(C)c3)c2)c1 | 129% |
| CCN1CCSc2ccc(C(=O)NC(C)c3ccccc3)cc21 (stereo not given) | 66% |
| CCc1nc2ccccc2n1CCCCOc1ccc(Cl)cc1 | -3% (active) |
| Cc1ccc2c(c1)c(=O)c(C(=O)c1ccc3c(c1)OCO3)cn2Cc1ccc(Cl)cc1 | 46% (active) |
| CC(=O)c1cccc(NC(=O)Cn2c(SCC(=O)Nc3ccc(F)cc3)nc3ccccc32)c1 | 20% (active) |
| Cc1ccc(-c2nc3c(cnn3-c3ccccc3)c(=O)n2-c2cccc(Cl)c2)cc1 | 33% (active) |
| Cc1ccc(C)c(NC(=O)CCc2c(C)n(C)c3cc(-c4ccccc4C)nn3c2=O)c1 | 63% |
| O=C(COc1ccc(Br)cc1Cl)Nc1ncn[nH]1 | 91% |
| COc1ccc(OC)c(CNCc2c(C(=O)O)n(Cc3cccc(F)c3)c3cc(OC)ccc23)c1 | -1% (active) |
| N#Cc1ccccc1CSc1nnc(-c2ccc(Br)cc2)o1 | 92% |
| COC(=O)c1ccccc1NS(=O)(=O)c1cc2c(cc1C)N(C)CCO2 | 87% |
| COc1cccc(CNC(=O)C2CCCN(S(=O)(=O)c3ccc4c(ccn4C)c3)C2)c1 (stereo not given) | 124% |
